# Test results taken from PubChem BioAssay AID1347426 (Functional Genomics Laboratory (NCATS/FGL), 2020).
# In all, about 31,000 sequences went through this assay and about 1,400 (4.5%) were called active.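 Rule for the calls: active = median seed-adjusted z-score above 1 or below -1; inactive = the rest.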 The full list was thinned out, with actives kept by preference.
# Assay: Novel Modifiers of Survival Motor Neuron (SMN) Protein: Gene Identification via Genome-wide siRNA Screen;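 note: luminescence tracks full-length SMN protein made from the SMN2 reporter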
# Conditions: HEK293T SMN2-luciferase reporter, siRNA knockdown, 72 h; actives lie on both sides
# In short: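 siRNA screen, 10418 genes ×3 siRNAs; 1 pmol/well, lipid reverse transfection into HEK293T SMN2-luc reporter line. 72 h, 37 °C, 5% CO2; ONE-Glo readout. Data: neg-ctrl normalized, log10, MAD; hit = MAD >1.0 or < -1.0.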
row,Sequence,median seed-adjusted z-score
1,ACUUGGAUCAUUUCCCUGATT against SLC13A5,0 (inactive)
2,AGAAAGGUUUUACUACAAUTT against POLR2C,-2.95 (active)
3,GGUGGAGGACCAAACAGAATT against MGAT4B,0.0142 (inactive)
4,GGAAAGUUAUCAGGAUGCATT against SAG,0 (inactive)
5,GAGCAACAGUCACCAGAUATT against MAT2A,-1.9 (active)
6,CGAUGUCAGUUUCUAGUAATT against USP42,-0.0125 (inactive)
7,GCUCGUUGGGACCAACUAATT against DYNC2H1,-0.613 (inactive)
8,AGCCUUUAGUGUCCGUUCATT against ZNF347,0 (inactive)
9,GCGUGUCAGCUGUUCAUUATT against OSBPL5,0.638 (inactive)
10,CCAUGGAUUUUAUGAGGAATT against ECHDC1,0.554 (inactive)
11,GAGAGAAAAGGGUCACAAATT against GPR61,0 (inactive)
12,GUAUGAGUGUGACCGGGAATT against MRC2,-1.34 (active)
13,CAUUAGCAGAUAUACUAUUTT against EEF1E1,-1.45 (active)
14,GGAUUCCAAUCUUAGCUUUTT against RLN1,0.0637 (inactive)
15,ACUGGACAGUGGUAUCAGATT against UBASH3A,-1.1 (active)
16,CGAAAACAGGAGAUCAUUATT against CAMK2G,-0.107 (inactive)
17,CCCAGUCAAUCAAAGGAAATT against CD3G,-0.0274 (inactive)
18,GCAUCAUCUCAGCACCAGATT against SLC5A12,0.279 (inactive)
19,CCAUCACCGUUGAUGACAATT against JAK1,0.0199 (inactive)
20,GGAGGGACAAGAUCAACAATT against USF2,0.352 (inactive)
21,GACUCAUACGAGCGCAUUATT against SEMA4F,0.139 (inactive)
22,CAGCAGUUAUGGACCAGUUTT against AMD1,-0.211 (inactive)
23,AGAAAUGUCUUGUAGUGAATT against SYT14L,0.2 (inactive)

row,Sequence,median seed-adjusted z-score
1,GAACCUCAAGAAUCGAACATT against REV1,-0.294 (inactive)
2,GCACCAAACUUAGCUACGATT against DIS3L2,-0.265 (inactive)
3,CAUCCGUUCCAUACAUGUATT against AEBP2,-0.212 (inactive)
4,GCCUGUCCCUAGCAUUGUUTT against CES2,-0.47 (inactive)
5,GACUCUCUACCAUGGAUUUTT against SLC25A42,-1.02 (active)
6,GAAUCUGGUGGGCCCUUUATT against POFUT2,-0.86 (inactive)
7,GUGACCUUGUCAUUCCGUATT against RGS5,0 (inactive)
8,GCUCGUAAGAGUGCAAGUATT against USPL1,-1.87 (active)
9,CACUAGCAGUUGCAAGUAATT against RAB3GAP2,0.0583 (inactive)
10,GGAUAAUGGAGAACUCAGATT against NSFL1C,-0.0899 (inactive)
11,GUUCUGCCCUCAUACCCUUTT against IL9R,-1.33 (active)
12,UAAGAACACCGUUACCCAATT against NLGN4X,-0.1 (inactive)
13,GAACUUACCUUCAACUACATT against NSD1,-0.372 (inactive)
14,GUAUAUGACUGUACACUCATT against AGPAT4,0.149 (inactive)
15,CUCUACACCGUGUACAUCATT against CHRM4,-0.856 (inactive)
16,GAUACUCGUAUUAAGCCUATT against USP32,0.484 (inactive)
17,GAAAGAUGGUGUUGACUUUTT against ALDOB,-1.34 (active)
18,GGCUUCAUAUCUAGACUAATT against APOBEC3A,0.467 (inactive)
19,GGAAUUCGAUGGGAACUUUTT against CACHD1,0.119 (inactive)
20,CAGCAUUCUUUAUCUCGUATT against FZD3,-0.0208 (inactive)
21,AGACGUACCGAGAGGAGUATT against PLA2G2F,0.508 (inactive)
22,CCAGAAUGCCCAUAUCACATT against RS1,-0.684 (inactive)
23,CCAAACCACUACAACCCUUTT against RPP21,-1.09 (active)

row,Sequence,median seed-adjusted z-score
1,GUUACGACCUGGAAGAUUATT against SPATA5L1,0.252 (inactive)
2,UGGAAUACAUGGAUCAGAATT against HEPACAM,-0.063 (inactive)
3,GACCCGCGAUUAAACCUCATT against CHST1,0.181 (inactive)
4,GAAUGAUAUUGUCCAUCGATT against CDKL5,-0.256 (inactive)
5,GGAUUGAGGUGGAGAUGGATT against MCM5,0.126 (inactive)
6,GGAUACUCUGAUGAAGAUATT against GNAQ,-1.23 (active)
7,GCCUCUCACAUCUAUGGUATT against ITIH4,0.64 (inactive)
8,CACUCAACAUUACAGAUUUTT against ZNF514,0.125 (inactive)
9,GCAUAUACCAUCGCUGUAATT against SUPT16H,1.2 (active)
10,CCACUAAAGGAUCAACGUATT against PHKB,-0.142 (inactive)
11,AGGUGAAACUUCGAAGACATT against TRPM3,-0.633 (inactive)
12,GGAUUUCCAGGGAUAUUUATT against CDKN2B,0.0154 (inactive)
13,GCCUGGGUCAAAUACAGUATT against KLHL20,-0.0828 (inactive)
14,GCAUUGGGAUGUACUUGUATT against LRP12,0.416 (inactive)
15,CAUUAUCUAUUCUAGACAATT against TTC18,-1.15 (active)
16,UCAUGAACAUUGUCAAUGATT against ADAMTS2,-0.338 (inactive)
17,CCUCCAUGUCCAACCCAUATT against FOSL2,-0.372 (inactive)
18,CGACAUCAUCAAUAGACGATT against AQR,-1.56 (active)
19,GGCUUCUACUGGUGUCUGATT against PIGR,-0.35 (inactive)
20,CGAAAGGAAACCUAACGAATT against HIVEP2,0.294 (inactive)
21,GAUGCGAUAUUAAUGGGAATT against SMYD4,0.272 (inactive)
22,UGAGAAUUGUGGAUCCGGATT against CSTF2,0.586 (inactive)
23,CCUUAUCCGAGAAUACAUUTT against TUBAL3,1.05 (active)
